Compounds with a hit are over-represented: about 3.5% of the library has one in this group of screens.
MITF primary = human MITF inhibition, primary screen; O75030; AlphaScreen MITF homodimerization, bead proximity signal; inhibition, % at 2.6 µM; actives 0.91% (n = 650,000); in the data active = inhibition above about 50%;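 also: 0% = vehicle wells with protein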
TEAD-YAP block = TEAD-YAP interaction inhibition; actives 1.4% (n = 640,000); HEK-TIYL cells, TEAD-Gal4/YAP UAS-luciferase luminescence; inhibition, % at 9.12 µM; in the data active = inhibition above about 32%;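 also: 0% = median of test compound wells and 100% = reference inhibitor wells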
GPR151 ag = human GPR151 activation; Q8TDV0; PathHunter beta-arrestin GPR151 cells, luminescence; activation, % at 11.2 µM; actives 1% (n = 650,000); in the data active = activation above about 4.9%;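 also: 0% = median of compound wells and 100% = cells with positive control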
FBW7 act = human FBW7 E3 ligase activation, primary screen. AlphaScreen FBW7–phospho-cyclin E peptide binding, activator screen. actives 0.13% (n = 650,000). AID 1259310. normalized activity (activation), % at 26.1 µM. Q969H0; in the data active = normalized activity above about 1.9%;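 also: purified mutant Fbw7 with reduced substrate affinity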
Target sequence (Q969H0 whole entry, looked up): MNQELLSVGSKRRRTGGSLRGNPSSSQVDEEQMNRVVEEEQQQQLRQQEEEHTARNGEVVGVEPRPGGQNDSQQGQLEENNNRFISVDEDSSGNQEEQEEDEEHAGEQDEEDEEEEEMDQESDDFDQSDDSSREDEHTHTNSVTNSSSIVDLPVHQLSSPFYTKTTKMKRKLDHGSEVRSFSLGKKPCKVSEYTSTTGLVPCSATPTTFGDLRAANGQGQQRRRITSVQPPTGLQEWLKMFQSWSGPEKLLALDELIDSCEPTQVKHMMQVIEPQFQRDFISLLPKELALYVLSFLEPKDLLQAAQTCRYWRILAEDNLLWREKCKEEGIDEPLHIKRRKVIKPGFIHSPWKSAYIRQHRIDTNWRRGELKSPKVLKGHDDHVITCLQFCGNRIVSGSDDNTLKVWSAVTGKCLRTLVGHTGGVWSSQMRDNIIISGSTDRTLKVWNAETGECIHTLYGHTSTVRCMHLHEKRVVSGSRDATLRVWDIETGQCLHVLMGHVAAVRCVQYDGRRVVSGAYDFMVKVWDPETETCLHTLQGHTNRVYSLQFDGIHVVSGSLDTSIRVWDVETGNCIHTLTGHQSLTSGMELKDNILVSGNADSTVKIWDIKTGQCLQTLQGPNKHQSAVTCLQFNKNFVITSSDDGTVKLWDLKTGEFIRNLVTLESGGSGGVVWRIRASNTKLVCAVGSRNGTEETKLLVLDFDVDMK
Active calls of the source: *.

SMILES	MITF primary	TEAD-YAP block	GPR151 ag	FBW7 act
O=C(CSc1cccc[n+]1[O-])N1CCCCCC1	2	2	2	0
Cc1ccc(CSCCNC(=O)CN(c2ccc(C)c(C)c2)S(C)(=O)=O)cc1	3	17	0	0
O=C(O)c1cc(O)c2c(c1)[C@@H]([C@H]1c3cc(C(=O)O)cc(O)c3C(=O)c3c(O[C@H]4O[C@H](CO)[C@@H](O)[C@H](O)[C@H]4O)cccc31)c1cccc(O[C@H]3O[C@H](CO)[C@@H](O)[C@H](O)[C@H]3O)c1C2=O	121*	5	-1	-1
CCC1CCCCN1C(=O)CSc1nc2ccccc2[nH]1 (centres undefined)	-1	-15	-1	0
O=[N+]([O-])c1ccc(S(=O)(=O)NCCSc2ccc(Cl)cc2)cc1	12	-2	0	0
Nc1nc(Nc2ccc3ncccc3c2)nc2c1ncn2-c1ccccc1	-10	33*	1	52*
Cn1cnnc1SCc1nc2scc(-c3ccccc3)c2c(=O)[nH]1	11	10	-3	0
CCOc1ccc2c(c1)C(C)=CC(C)(C)N2S(=O)(=O)c1ccc(Cl)cc1	5	60*	0	0
O=C(CSc1nc2[nH]ncc2c(=O)n1-c1ccccc1)Nc1ccc2c(c1)OCCO2	7	50*	0	0
COc1ccc(C2CC(=O)C3=C(C2)NC(C)=C(C(=O)OC2CCCC2)C3c2cccc(C)c2)cc1OC (centres undefined)	-34	47*	0	0
CCc1c(C(=O)N/N=C/c2ccc(O)cc2O)nnn1-c1nonc1N	0	76*	-2	0
O=C(COc1ccc(S(=O)(=O)NCCc2ccccc2)cc1)NCc1ccccn1	19	6	4	0
CC(CC(=O)Nc1ccc(F)cc1F)S(=O)(=O)c1ccc2c(c1)OCC(=O)N2 (centres undefined)	10	4	0	0
CCC(=O)NC(c1ccccc1Cl)c1ccc2cccnc2c1O (centres undefined)	31	89*	0	-2
CC(=O)c1cccc(-c2nc(NCCN3CCOCC3)c3ncn(-c4ccccc4)c3n2)c1	14	66*	1	0
Fc1ccc2c(c1)nc(N1CCCCC1)c1nccn12	-5	-10	-1	0
COc1ccc2oc(=O)cc(CN3CCCCC3)c2c1	10	5	0	0
COc1ccccc1/C=C1/C(=O)N(c2ccc(C(C)=O)cc2)N=C1C	1	-6	-1	0
Cc1csc(NC(=O)c2sc3nc(C)c4c(c3c2N)CCCC4)n1	-3	94*	0	0
CS(=O)(=O)c1ccc2nc(NC(=O)/C=C/c3ccccc3Cl)sc2c1	7	1	0	0
CC1(C)C2CCC1(CS(=O)(=O)N1CCN(S(=O)(=O)c3cccs3)CC1)C(=O)C2 (centres undefined)	15	2	1	0
Cc1cnc(Nc2ccccn2)nc1NCc1cccc(C(F)(F)F)c1	3	47*	4	0
Oc1ccc(/C=N/Nc2nc(Nc3ccccc3)nc(Nc3ccccc3)n2)c(O)c1	8	51*	0	0
C/C=C/COC(=O)C1=C(C)NC(=O)NC1c1ccc(Cl)cc1Cl (centres undefined)	5	64*	0	0
CC(C)c1ccc(OCC(=O)Nc2nccs2)cc1	8	81*	-3	0
SMILES	MITF primary	TEAD-YAP block	GPR151 ag	FBW7 act
O=C(CCCNC(=O)OCc1ccccc1)OCN1C(=O)c2ccccc2C1=O	-4	4	1	0
O=C(CCCn1c(=O)oc2ccccc21)NNC(=O)Cc1c[nH]c2ccccc12	1	-1	1	0
CC(C)(C)c1ccc(CN2C=NS(=O)(=O)c3ccccc32)cc1	-7	-3	-1	0
Cc1c(N(CC(=O)NCc2ccccc2)S(=O)(=O)c2ccccc2)c(=O)n(-c2ccccc2)n1C	6	6	0	0
CCOc1ccc(-n2nc(C(=O)N(C)c3ccccc3OCC)c3ccccc3c2=O)cc1	6	-3	-1	0
c1ccc(C2CCC(=NNc3nc4ccccc4[nH]3)CC2)cc1 (centres undefined)	6	33*	-1	0
CC(C)C1C(=O)NN(c2ccccc2)C1=S (centres undefined)	7	4	-1	0
O=C(OCc1ccccc1)N1CCCN(CCc2ccncc2)CC1	5	-11	0	1.9*
N#CC1=C(N)Oc2cc3ccccc3cc2C1c1ccc(F)cc1 (centres undefined)	-7	47*	3	0
Cc1cncc2cccc(S(=O)(=O)N3CCCN(C(=O)CN)C[C@@H]3C)c12	16	36*	1	0
COc1ccc(CCn2c(SCC(=O)N3CCN(c4ccccc4OC)CC3)nc3ccsc3c2=O)cc1OC	7	51*	-1	0
COc1cc(OC)cc(C(=O)Nc2ccc(N3CCN(C(=O)C(C)C)CC3)cc2)c1	-2	47*	-1	0
COc1ccc2[nH]c(C)c(CN(C)C)c(=O)c2c1	-3	15	0	0
O=C(Cc1ccc2c(c1)OCO2)Nc1cc(Nc2ccccc2-c2ncn[nH]2)c(Cl)cn1	13	64*	0	1
O=C(CSc1nc2[nH]ncc2c(=O)n1-c1cccc2ccccc12)NCc1cccc(Cl)c1	14	-11	0	0
Cc1nn(-c2ccc(F)cc2)c2ncc(C(=O)NCCCn3ccnc3)c(Cl)c12	-9	65*	-1	0
Cc1ccc(C)n1CCCC(=O)Nc1ccc2c(c1)OCCO2	-1	59*	1	0
N#Cc1cnc(SCc2cc(=O)n3ccccc3n2)nc1N	3	-9	0	16*
Cc1ncn(-c2ccc(Nc3nccc(Nc4cccnc4)n3)cc2)n1	8	6	0	0
c1ccc(COc2ccc(CN3CCOCC3)cc2)cc1	-14	71*	-4	0
CC1CC(C)CN(c2ncnc3c2cnn3-c2ccc(Cl)cc2)C1 (centres undefined)	-12	34*	1	0
CC(=O)Nc1ccc(Nc2nc(Nc3ccc4ncccc4c3)nc3c2ncn3C(C)C)cc1	3	36*	-1	0
COc1ccc(C2C(C#N)=C(N)N(c3ccc(Br)cc3)C3=C2C(=O)CC(C)(C)C3)cc1 (centres undefined)	10	-6	0	0
CC(=O)Nc1ccc2oc(-c3ccccc3F)nc2c1	9	1	-1	0
NS(=O)(=O)c1ccc(N/N=C/c2ccc(OC(F)F)cc2)cc1	4	-21	-1	0
CCOc1c(Br)cc(/C=C2\C(=O)ON=C2C)cc1OC	78*	-8	2	0
COc1ccc(OCC(=O)Nc2ncc(Cc3ccc(Br)cc3)s2)cc1	-159	1	-1	1
O=C(NC1CC1)c1ccc(-c2cnc3c(NC4CCC(O)CC4)nccn23)cc1 (centres undefined)	-8	51*	-1	0

Source: PubChem
